From the supplement of paper PMC7556523

These compounds were tested on Sporothrix schenckii ATCC 32286 (assay: growth inhibition relative to untreated control; higher = more growth inhibition (more antifungal activity), active = 80 or more; extreme values may be limits of the assay). Details: 1 µM; 48 h.
Outline: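 Yeast-form cells of the reference isolates (grown 7 days in brain heart infusion broth with 2% glucose at 36°C) were exposed at 1 x 10^5 CFU/ml to library compounds at a final 1 μM for 48 h at 35°C in 5% CO2. Growth was checked by visual inspection under an inverted light microscope and quantified by spectrophotometric readings. The value is percent growth inhibition relative to untreated control. Runs were in quadruplicate.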

Row | Structure (SMILES) | growth inhibition
1 | FC(F)(F)c1ccc(N(c2cccnc2)C2CCN(c3ccc(C(F)(F)F)cn3)CC2)cc1 | 0% (inactive)
2 | CNC(=O)c1nn(C)c2c1C(C)(C)Cc1cnc(Nc3ccc(N4CCN(C)CC4)cc3)nc1-2 | 1.25% (inactive)
3 | O=C(C1CCN(c2cc(-n3cccc3)ncn2)CC1)N1CCc2ccccc2C1 | 10.2% (inactive)
4 | COc1cc(C2=NCCN2)cc2cc(-c3ccc(C4=NCCN4)cc3)oc12 | 4.25% (inactive)
5 | Cc1cc(C)c2cc(C(=O)NC3CCCCCCC3)[nH]c2c1 | 6.25% (inactive)
6 | Cc1ccc(S(=O)(=O)N2CCN(C(=O)c3cc(-c4ccccc4)n[nH]3)CC2)cc1 | 2% (inactive)
7 | CNC(=O)C1Cc2ccccc2N1C(=O)Cc1ccc(F)cc1 (stereo not drawn) | 3.25% (inactive)
8 | Cc1ccc2[nH]c3c(NCCN(C)C)ncnc3c2c1 | 0% (inactive)
9 | Nc1ncnc2c1c(Cc1cccc3ccccc13)nn2CC1CCNCC1 | 0% (inactive)
10 | O=C(NC1CC1)c1ccc(CSCc2ccccc2Cl)o1 | 2% (inactive)
11 | Nc1ccc(C(=O)Nc2ccc(-c3nc4ccccc4o3)cc2)cc1 | 0% (inactive)
12 | CCN(CC)S(=O)(=O)c1ccc(Cl)c(C(=O)Nc2ccc3nc(C)sc3c2)c1 | 9.75% (inactive)
13 | CCCCOC(=O)Nc1cc2nc(C3CCCCC3)[nH]c2cc1N1CCCC1 | 0% (inactive)
14 | O=C(Nc1ccc(C(F)(F)F)c(C(F)(F)F)c1)c1cc(Cl)ccc1O | 62% (inactive)
15 | O=C(C1CCN(c2nnc(-n3cccc3)s2)CC1)N1CCC(Cc2ccccc2)CC1 | 0.5% (inactive)
16 | Cc1ccc2c(c1C)NC(=O)C21NN=C(c2ccccc2)S1 (stereo not drawn) | 4.5% (inactive)
17 | Nc1nccc2ccc(-c3ccc4nccn4c3)cc12 | 13.5% (inactive)
18 | CC(=O)NCC1CN(c2ccc(-c3ccc(CNCc4cn[nH]n4)cc3)c(F)c2)C(=O)O1 (stereo not drawn) | 0% (inactive)
19 | COc1ccc(S(=O)(=O)Nc2ccc(CN3CCN(C(=O)c4cccc(C#N)c4)CC3)cc2)cc1 | 7.75% (inactive)

Row | Structure (SMILES) | growth inhibition
20 | CC[C@@H]([C@H](C)O)n1ncn(-c2ccc(N3CCN(c4ccc(OC[C@@H]5CO[C@@](Cn6cncn6)(c6ccc(F)cc6F)C5)cc4)CC3)cc2)c1=O | 88.5% (active)
21 | FC(F)(F)c1cnc(Sc2nnc(-c3ccncc3)o2)c(Cl)c1 | 0% (inactive)
22 | COc1ccc(-c2cnc3ccc(NCc4ccc(S(N)(=O)=O)cc4)nn23)cn1 | 18.2% (inactive)
23 | CC(Oc1cccc(Cl)c1)C(=O)Nc1ccc2oc(-c3ccncc3)nc2c1 (stereo not drawn) | 4.25% (inactive)
24 | c1ccc(-c2nc(NC3CCCCC3)cc(C3CC3)n2)nc1 | 38.2% (inactive)
25 | Clc1ccc(CCNc2cc(-c3ccccc3)nc3ncnn23)cc1 | 18.2% (inactive)
26 | CCCNC(=O)N1CCC2(CC1)CC(=O)c1cc(C)ccc1O2 | 2.25% (inactive)
27 | Cc1cc(Cl)c(S(=O)(=O)N2CCCC2)cc1OCC(=O)NC1CCCCC1 | 0% (inactive)
28 | C[C@H](C(N)=O)N1CCCC[C@H]1c1ccc(OCc2cccc(F)c2)cc1 | 10% (inactive)
29 | Nc1ncnc2c1ncn2C[C@@H](O)[C@@H](O)C(=O)O | 11.8% (inactive)
30 | O=S(=O)(c1ccc(Cl)cc1)N1CCN(C(=S)NCc2ccco2)CC1 | 12% (inactive)
31 | O=C(Nc1ccc(N2CCNCC2)nc1)c1oc(-c2ccccc2)nc1C(F)(F)F | 13.5% (inactive)
32 | CCc1nc2ccc(C(=O)NCc3ccc4c(c3)OCO4)cn2c1N(C)Cc1cccs1 | 2.75% (inactive)
33 | CC(C)(C)OC(=O)N1CCC(Cn2nc(-c3cnc4ccccc4c3)c3c(N)ncnc32)CC1 | 4.5% (inactive)
34 | COc1ccc2nc(C)cc(OCC(=O)Nc3ccccc3OC)c2c1 | 0.75% (inactive)
35 | COc1ccc(-c2nnc3ccc(-c4cccc(C(C)C)c4)cn23)cc1OC | 16.8% (inactive)
36 | Cc1ccc(-c2nc(CN(Cc3ccccn3)C(C)C)cs2)o1 | 1.75% (inactive)
37 | COc1cc(C2=NCCN2)ccc1-n1cc(-c2cccc(C3=NCCN3)c2)nn1 | 5.5% (inactive)
38 | C[C@@H]1[C@H](O)[C@@H](C)/C=C/C=C/C=C/C=C/C=C/C=C/C=C/[C@H](O[C@@H]2O[C@H](C)[C@@H](O)[C@H](N)[C@@H]2O)C[C@@H]2O[C@](O)(C[C@@H](O)C[C@@H](O)[C@H](O)CC[C@@H](O)C[C@@H](O)CC(=O)O[C@H]1C)C[C@H](O)[C@H]2C(=O)O | 16% (inactive)
